In PubChem BioAssay AID1159580 (chemical genetic matrix, 2015):
Where “and” joins values, the source holds several entries; their conditions need not be identical. Equal values may be shown once. Hit rate of the full screen: of about 5,500 compounds, about 2,000 (36%) were called active. Roughly 18% stayed inconclusive and do not appear here. Cut-off read from the data, not from the text of the source: active = normalized growth mostly below about 0.91 (no sharp cut-off); inconclusive = no clear call, values can overlap the other calls; inactive = mostly above about 0.92. Some of the results follow.

Assay: chemical genetic growth profiling, strain panel (AID 1159580);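 note: tested at 20 µM; growth read once vehicle control cultures reached saturation at 30 °C; 1 = growth at the plate median or of vehicle wells; lower values mean less growth of the strain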
Conditions: S. cerevisiae deletion strains, growth OD

Measured: normalized growth

O=c1c(O)cc([C@H]2Oc3cc(O)cc(O)c3C[C@H]2O)cc2c([C@H]3Oc4cc(O)cc(O)c4C[C@H]3O)cc(O)c(O)c12
active: locus YJL129C, strain trk1, hits give low values 1.14 [resistant]
inactive: locus YAL013W, strain DEP1, hits give low values 1.01 | locus YAL021C, strain ccr4, hits give low values 1.01 | locus YAL026C, strain drs2, hits give low values 1.04 | locus YAL030W, strain snc1, hits give low values 1.04 | locus YBL061C, strain skt5, hits give low values 1.03 | locus YBR009C, strain hhf1, hits give low values 1.04 | locus YBR021W, strain FUR4, hits give low values 1.01 | locus YBR023C, strain chs3, hits give low values 1.02 | locus YBR171W, strain sec66, hits give low values 1.06 | locus YBR229C, strain ROT2, hits give low values 0.998 | locus YBR231C, strain swc5, hits give low values 1.02 | locus YBR279W, strain paf1, hits give low values 1.02 | locus YCL011C, strain gbp2, hits give low values 1.04 | locus YCL016C, strain dcc1, hits give low values 1.02 | locus YCL029C, strain bik1, hits give low values 0.998 | locus YCL069W, strain vba3, hits give low values 1.03 | locus YCR088W, strain abp1, hits give low values 1.04 | locus YDL005C, strain med2, hits give low values 1.05 | locus YDL035C, strain GPR1, hits give low values 1.03 | locus YDL040C, strain nat1, hits give low values 1.04 | locus YDL074C, strain BRE1, hits give low values 1.04 | locus YDL101C, strain DUN1, hits give low values 1.02 | locus YDL185W, strain tfp1, hits give low values 1.01 | locus YDL192W, strain arf1, hits give low values 1 | locus YDR001C, strain nth1, hits give low values 1.03 | locus YDR069C, strain doa4, hits give low values 0.995 | locus YDR101C, strain arx1, hits give low values 1.02 | locus YDR137W, strain rgp1, hits give low values 1.03 | locus YDR159W, strain sac3, hits give low values 1.1 | locus YDR162C, strain NBP2, hits give low values 1.03 | locus YDR195W, strain ref2 1.04 | locus YDR297W, strain sur2, hits give low values 1.02 | locus YDR318W, strain mcm21, hits give low values 1.02 | locus YDR334W, strain swr1, hits give low values 1.03 | locus YDR335W, strain msn5, hits give low values 1.02 | locus YDR388W, hits give low values 0.995 | locus YDR392W, strain spt3, hits give low values 1.03 | locus YDR502C, strain sam2, hits give low values 1.03 | locus YEL003W, strain gim4, hits give low values 1.03 | locus YEL037C, strain rad23, hits give low values 1.02 | locus YEL061C, strain CIN8 (second series), hits give low values 1.04 | locus YEL061C, strain CIN8, hits give low values 1.01 | locus YER015W, strain faa2, hits give low values 1.01 | locus YER016W, strain bim1, hits give low values 1.04 | locus YER110C, hits give low values 1.03 | locus YER111C, strain swi4, hits give low values 1.01 | locus YER155C, strain BEM2 (second series), hits give low values 1.08 | locus YER155C, strain BEM2, hits give low values 1.05 | locus YER167W, strain BCK2, hits give low values 1.02 | locus YFR010W, strain ubp6, hits give low values 1.03 | locus YGL078C, strain dbp3, hits give low values 1.01 | locus YGL086W, strain mad1, hits give low values 1.02 | locus YGL167C, strain pmr1, hits give low values 1.03 | locus YGL173C, strain kem1, hits give low values 1.03 | locus YGL227W, strain vid30, hits give low values 1.05 | locus YGL240W, strain doc1, hits give low values 1.06 | locus YGL248W, strain PDE1, hits give low values 0.998 | locus YGL253W, strain hxk2, hits give low values 1.05 | locus YGR135W, strain pre9, hits give low values 1.01 | locus YGR252W, strain gcn5, hits give low values 1.01 | locus YHR013C, strain ard1, hits give low values 1.05 | locus YHR027C, strain rpn1, hits give low values 1.02 | locus YHR030C, strain SLT2, hits give low values 0.985 | locus YHR079C, strain IRE1 (second series), hits give low values 1.02 | locus YHR079C, strain IRE1, hits give low values 0.999 | locus YHR094C, strain hxt1, hits give low values 1.02 | locus YHR129C, strain ARP1, hits give low values 1.01 | locus YHR142W, strain chs7, hits give low values 1.05 | locus YHR200W, strain rpn10, hits give low values 0.994 | locus YIL066C, strain RNR3, hits give low values 1.02 | locus YIL073C, strain SPO22, hits give low values 1.1 | locus YIL125W, strain kgd1, hits give low values 1.02 | locus YIR030C, strain dcg1, hits give low values 1.01 | locus YJL092W, strain hpr5, hits give low values 1.03 | locus YJL095W, strain BCK1 (second series), hits give low values 1.02 | locus YJL095W, strain BCK1, hits give low values 0.995 and 1.01 | locus YJL115W, strain asf1, hits give low values 1.05 | locus YJL134W, strain LCB3, hits give low values 1.02 | locus YJL154C, strain vps35, hits give low values 1.04 | locus YJL164C, strain tpk1, hits give low values 1.01 | locus YJL166W, strain qcr8, hits give low values 1.05 | locus YJL168C, strain set2, hits give low values 1.02 | locus YJL187C, strain SWE1 (second series), hits give low values 0.997 | locus YJR043C, strain POL32, hits give low values 1.03
